# A647 fluor – compound fluoresces in the A647 spectral region; Compound fluorescence, A647 channel (570/671 nm), Tris buffer; max dye-equivalent concentration, M; 59,000 tested, under 10 active; AID 592;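 further: values scaled relative to a standard on each plate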
#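 Spectral profiling of library compounds in pH 8.0 Tris: 15 min room-temperature incubation, single ex/em pair (570/671 nm), response normalized to Alexa 647 equivalents.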
# Resorufin autofl – compound fluoresces in the resorufin spectral region; Compound fluorescence, resorufin region 547/598 nm, buffer; hits give high values; max dye-equivalent concentration, M; 59,000 compounds, 0.04% hits; AID 588
#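 Compounds in 100 mM Tris, pH 8.0, incubated 15 min at room temperature, then fluorescence read at 547 nm excitation/598 nm emission. Signal converted to dye-equivalent concentration via an on-plate six-point resorufin standard curve, per compound concentration.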
# Rhodamine fluor – compound autofluorescence in rhodamine spectral region. Rhodamine-region fluorescence, 547/598 nm, Tris buffer; hits give high values. max dye-equivalent concentration, M. 59,000 compounds, 0.05% hits. AID 594; in the data active means max dye-equivalent concentration above about 11 nM; inconclusive means between about 1.1 nM and that limit
#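 qHTS spectral profiling of compounds without any target or enzyme present, in pH 8.0 Tris buffer; plates were read after a 15-minute room-temperature incubation using the rhodamine-region filter set.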
# Fluorescein autfl – fluorescein region autofluorescence; AID 593; max fluorescein-equivalent concentration, M; Compound autofluorescence, 480/540 nm, fluorescein-equivalent; hits give high values; 59,000 compounds, 0.91% hits; in the data active means max fluorescein-equivalent concentration above about 10 nM; inconclusive means between about 1.1 nM and that limit
#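 Compounds were pin-transferred into 100 mM Tris buffer, pH 8.0, and incubated 15 min at room temperature. Fluorescence was read at 480 nm excitation/540 nm emission. Signals were normalized to an on-plate six-point fluorescein standard curve as dye-equivalent concentration.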
# Texas Red fluor – Texas Red region autofluorescence; max dye-equivalent concentration, M; AID 587; 59,000 compounds, 0.06% hits; Compound fluorescence, Texas Red channel, 547/618 nm; hits give high values; in the data active means max dye-equivalent concentration above about 10 nM; inconclusive means between about 1.1 nM and that limit
#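 Spectral interference profiling: each compound concentration's relative fluorescence, read with a 547 nm excitation and 618 nm emission filter pair, was normalized to a per-plate Texas Red standard curve.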
# A488 autofl – compound autofluorescence in A488 spectral region; compound autofluorescence, A488 spectral region, dye equivalency; Compound Type: qHTS ECL - MLSMR; AID 591; max dye equivalency, M; 59,000 compounds, 0.1% hits
#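 Compound autofluorescence was read in 100 mM Tris pH 8.0 after 15 min at room temperature, ex 480 nm/em 540 nm. Intensities were converted to A488 dye-equivalent concentration using an on-plate six-point A488 standard curve.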
# Starred values were filed as active, the others as inactive; i = inactive; ? = inconclusive. Compounds with a hit are over-represented: about 0.9% of the library has one in this group of screens. Unless noted, how the calls were made is not given here.
SMILES,A647 fluor,Resorufin autofl,Rhodamine fluor,Fluorescein autfl,Texas Red fluor,A488 autofl
COc1ccc(S(=O)(=O)C(C#N)c2nc3ccccc3nc2N2CCCCC2)cc1 (stereo unspecified),5.4e-09,i,i,?,i,i
CCC(=O)c1ccc(OCC(=O)N2CCc3cc(OC)c(OC)cc3C2)cc1,5.8e-09,i,i,?,i,i
CCOC(=O)N1CC=C2C(C#N)=C(N)C(C#N)(C#N)[C@H](c3ccc(OCC)c(OCC)c3)[C@H]2C1,1e-09,i,i,i,i,i
CC[C@@H](CS(=O)(=O)O)[N+](=O)[O-],3.3e-08,i,i,?,i,i
CCOC(=O)C(C(=O)OCC)c1cc(Br)c2noc3c2c1C(=O)c1ccccc1-3,5.6e-09,i,i,2.6e-07M*,i,1.2e-08M*
N#CC1=C(N)SC(N)=C(C#N)C1c1ccoc1,2.2e-08,i,i,1.8e-08M*,i,i
CCN1C(=S)SC(=O)C1=C1C=C(C)N(CCO)C(C)=C1,1e-09,i,i,?,i,i
COCCn1c(=O)c(-c2ccc(OC)cc2)nc2cnc(Nc3cccc(OC)c3)nc21,3.4e-09,i,i,1e-08M*,i,i
C=CCn1c(=S)[nH]c2ccc(Br)cc2c1=O,7.9e-09,i,i,1.9e-08M*,i,i
CC(=O)N1CCN(C2=Nc3cccc4cccc2c34)CC1,3.6e-08,i,i,2.7e-08M*,i,i
COc1cccc(=O)c2c(C)oc(C)c12,3.6e-08,i,i,7.1e-08M*,i,?
C=CCNS(=O)(=O)c1ncnc2nc[nH]c12,3.2e-09,i,i,i,i,i
COc1ccccc1NC(=O)CC1Nc2ccccc2NC1=O (stereo unspecified),4.7e-09,i,i,i,i,i
O=C(CCN1CCCCC1)N1CCc2c([nH]c3ccccc23)[C@H]1c1cccnc1,1e-09,i,i,?,i,i
CCCC(=O)Nc1ccc(NC(=O)Cc2ccccc2)cn1,3.3e-09,i,i,?,i,i
Cc1oc(C)c2c(=O)ccc3c(c12)OC(N)=C(C#N)C3c1ccccc1Cl (stereo unspecified),1e-09,i,i,1.5e-08M*,i,i
O=C(c1ccc(Cl)cc1)C1C2C(=O)N(c3ccccc3)C(=O)C2C2CCCN21 (stereo unspecified),3.8e-08,i,i,5.2e-08M*,i,?
CCN1C(=O)c2cccc3cccc1c23,7.7e-09,i,i,i,?,i
Cc1ccc(-c2c3c(=O)n(C)c(=O)n(C)c3cn2N2CCOCC2)cc1,5.9e-09,i,i,?,i,i
CCOc1ccc2nc(NS(=O)(=O)c3ccc4c(c3)n(C)c(=O)n4C)sc2c1,1e-09,i,i,1.2e-08M*,i,i
N#CCCn1c(=O)c(-c2cccs2)nc2cnc(Nc3ccccc3)nc21,1e-09,i,i,?,i,i
COC(=O)CC[C@@H](C)[C@H]1CC[C@H]2[C@H]3CC[C@H]4C[C@@H]5CC[C@@]4(C)C3(O5)[C@@H](Br)[C@@H](Br)[C@@]12C,1e-09,i,i,i,i,i
COc1c(O)ccc2c1CN1CCc3cc4c(cc3[C@@H]1C2)OCO4,4e-08,i,i,?,i,i
N#Cc1c(N)sc2c1CCCCCC2,1e-09,i,i,i,i,i
c1ccc(CC2CCN(c3nc4ccccc4n4nnnc34)CC2)cc1,3.3e-08,i,i,?,i,i
SMILES,A647 fluor,Resorufin autofl,Rhodamine fluor,Fluorescein autfl,Texas Red fluor,A488 autofl
CCOC(=O)c1sc(N)c(C#N)c1COC(=O)CNC(=O)c1ccccc1,9.1e-09,i,i,3e-08M*,i,i
CCCCCCCCCCCCCCCCOC[C@@H](COCC(F)(F)F)OP(=O)(O)OCO,1.5e-08,i,i,?,i,i
CC(=O)N1CCN(c2ccc(N=Cc3c(O)n(Cc4ccccc4)c(=O)[nH]c3=O)cc2)CC1,6.2e-09,i,i,1.9e-08M*,i,i
COc1ccc(OC)c(/C=c2\sc3nc(-c4cccs4)nn3c2=O)c1,2.4e-09,i,i,1.8e-07M*,i,?
CC(C)OC(=O)CC(=O)c1sc2nc3c(cc2c1N)CN(C)CC3,2.6e-08,i,i,1.9e-07M*,i,?
Oc1cc(CN2COc3ccccc32)c(O)cc1CNC1CCCCC1,1.8e-09,i,i,i,i,i
COc1ccc(C2C=C(c3ccc(Br)s3)Nc3ncnn32)cc1OC (stereo unspecified),1e-09,i,i,1.3e-06M*,i,7.3e-08M*
C=CCNC(=O)C(C#N)c1nc2ccccc2nc1N1CCN(Cc2ccccc2)CC1 (stereo unspecified),1e-09,i,i,5.6e-08M*,i,?
O=C(NCc1ccco1)c1cccnc1-c1nc2ccccc2s1,2.2e-08,i,i,3.5e-08M*,i,?
COc1ccc(C2C=C(c3ccc(C)cc3)Nc3ncnn32)cc1 (stereo unspecified),1.8e-09,i,i,1.1e-08M*,i,i
CC(c1ccccc1)C1C(C#N)=C(N)SC(N)=C1C#N (stereo unspecified),1e-09,i,i,i,i,i
O=c1oc2c(CN3CCCCCC3)c(O)ccc2cc1-c1nc2ccccc2[nH]1,1e-09,i,i,3e-06M*,i,1.4e-07M*
Cc1ccccc1CNc1ncnc2c1ncn2[C@@H]1O[C@@H](CO)[C@H](O)[C@@H]1O,1.2e-09,i,i,2e-08M*,?,i
CC(CS(=O)(=O)c1cccc2cccnc12)N1CCCCC1 (stereo unspecified),4.8e-08,i,i,1.6e-08M*,i,i
COc1cc2nc(N3CC=[N+](C(=O)c4ccco4)CC3)nc(N)c2cc1OC,5.4e-09,i,i,i,i,i
COc1ccc(O)c(C(=O)c2cc(C#N)c(=O)n(CCN3CCOCC3)c2)c1,1e-09,i,i,i,i,i
CC(C)OC(=O)c1nn2c(C(F)(F)F)cc(-c3ccc(Br)o3)nc2c1Br,5.3e-08,i,i,1.6e-08M*,i,i
O=C(O)c1ccc2c3c(ncnc13)-c1ccccc1C2=O,5.9e-09,i,i,1.4e-08M*,?,i

# Screening results (PubChem BioAssay)
